Data as given in PubChem BioAssay (NCI).
This is part of a sample that, as a whole, favours compounds with a hit. Of some 79,000 tested, about 15% had one in any assay. Active and inactive are the calls of the source. No stated cut-off is given here; in the data, active means growth inhibition above about 70%; inactive means the rest.

Tests used:
[1] = NCI Yeast Anticancer Drug Screen. Data for the rad50 strain (AID 155);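 further: 0% = growth of vehicle-only cultures of the same strain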; conditions: S. cerevisiae rad50 strain growth inhibition; at 50.0 µM; hits give high values
In short: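 Vehicle-treated cultures provide the reference for the growth inhibition reported for compound-exposed, repair-deficient yeast.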

[2] = NCI Yeast Anticancer Drug Screen. Data for the mec2-1 strain (AID 157); conditions: S. cerevisiae mec2-1 strain, at 50.0 µM, hits give high values
In short: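 Yeast mec2-1 mutant treated with compound. Readout: growth inhibition vs vehicle controls.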

[3] = NCI Yeast Anticancer Drug Screen. Data for the sgs1 mgt1 strain (AID 161);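 further: 0% = growth of cultures given vehicle only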; conditions: S. cerevisiae sgs1 mgt1 strain, at 50.0 µM, hits give high values
In short: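 Read-out: growth inhibition vs vehicle controls. Cells: mutant yeast strain deficient in DNA damage repair.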

[4] = NCI Yeast Anticancer Drug Screen. Data for the cln2 rad14 strain (AID 165);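 further: 0% = growth equal to vehicle treated cultures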; conditions: S. cerevisiae cln2 rad14 strain, at 50.0 µM, hits give high values
In short: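 cln2 rad14 yeast strain; compound exposure; growth inhibition read vs vehicle controls.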

[5] = NCI Yeast Anticancer Drug Screen. Data for the bub3 strain (AID 167); conditions: S. cerevisiae bub3 mutant strain, at 50.0 µM, hits give high values
In short: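 Mutant yeast screening strain plus compound; vehicle-treated cultures serve as the 0% inhibition reference.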

[6] = NCI Yeast Anticancer Drug Screen. Data for the mlh1 rad18 strain (AID 175); conditions: S. cerevisiae mlh1 rad18 strain growth inhibition; at 50.0 µM; hits give high values
In short: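 Yeast w/ defined DNA-repair lesions; compound exposure; growth vs vehicle controls → % inhibition.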

Measured: growth inhibition

Brc1cc(Br)c(Br)cc1Br
inactive: [1] 6.1% | [2] 5.7% | [3] 8.6% | [4] 13.8% | [5] -3.65% | [6] 12.3%

COc1c(NC(=O)c2ccc(Cl)c(Cl)c2)cccc1[N+](=O)[O-]
inactive: [1] 7.6% | [2] -9.1% | [3] 3.35% | [4] -2.85% | [5] 1.3% | [6] -1.3%

O=C(Nc1ccn(C2CCC(COC(c3ccccc3)(c3ccccc3)c3ccccc3)O2)c(=O)n1)c1ccccc1 (stereo unspecified)
inactive: [1] 8.05% | [2] 19.4% | [3] 27.6% | [4] -25% | [5] -26.2% | [6] 16.9%

CC1=C(C(=O)NNC(=O)CC#N)CC(C(=O)NNC(=O)CC#N)=C(C)N1
inactive: [1] -27.7% | [2] -43.8% | [3] -20.8% | [4] -24.6% | [5] -27.4% | [6] -0.05%

O=C1OC(=O)C2C1C1CCC2C1(c1ccccc1)c1ccccc1 (stereo unspecified)
inactive: [1] 22.5% | [2] -0.95% | [3] 31.4% | [4] -4.7% | [5] -0.05% | [6] -2.85%

CC(=O)C1CN(C)CCC1=O (stereo unspecified)
inactive: [1] -20% | [2] -4.55% | [3] -19.8% | [4] -11.2% | [5] -13.7% | [6] 16.9%

Cc1cc(=O)[nH]c(NN)n1
inactive: [1] 1% | [2] -1.85% | [3] -1.85% | [4] 23.1% | [5] 21.9% | [6] 2.15%

COc1ccc(C=Nc2c(O)ccc3ccccc23)cc1OC
inactive: [1] 12.6% | [2] -11.6% | [3] -24.9% | [4] -15.3% | [5] -17.4% | [6] -0.75%

COC(=O)[C@H]1C=C[C@@H](C)n2c(=O)c3cc4ccccc4cc3c(=O)n21
inactive: [1] -21.2% | [2] -1.55% | [3] -18.9% | [4] -7.95% | [5] -24% | [6] -18.2%

N#C/C(=C\c1ccc2ccccc2c1)c1ccccc1
inactive: [1] 37.9% | [2] 14.9% | [3] 12.8% | [4] 17% | [5] 25.7% | [6] 52%

CCOc1nc(-c2ccccc2)cc(-c2ccc(N3CCOCC3)cc2)c1C#N
inactive: [1] 19% | [2] 9.55% | [3] -7.4% | [4] -11.6% | [5] -4.5% | [6] 27.5%

CC(=O)c1c2c(cc3c1CC1(C3)Cc3cc4c(c(C(C)=O)c3C1)CCC4)CCC2
inactive: [1] -21.5% | [2] -31.4% | [3] -4% | [4] -5.45% | [5] -3.35% | [6] -30.6%

NS(=O)(=O)c1ccc(NC(=O)Nc2ccccc2F)cc1
inactive: [1] -3.35% | [2] -6.85% | [3] -28.4% | [4] -13.2% | [5] 1.15% | [6] 12.6%

CCOC(=O)C1=C(O)C(=O)c2ccoc2C1=O
inactive: [1] -52.9% | [2] -35.2% | [3] -58% | [4] -7.15% | [5] -32.5% | [6] -32%

Cc1cc(N(CCC#N)CCC#N)ccc1/C=C\C(=O)Nc1ccccc1
inactive: [1] 19.3% | [2] 16.3% | [3] -10.8% | [4] 10.2% | [5] 36.7% | [6] 4.55%

Cc1cc(N)ccc1C(=O)O
inactive: [1] 1.7% | [2] -7.65% | [3] -0.65% | [4] 4.15% | [5] 5.2% | [6] 2.45%

COc1ccc2ccccc2c1
inactive: [1] -21% | [2] -30% | [3] -12.2% | [4] -23.9% | [5] 1.35% | [6] -31.6%

COc1cc2c(cc1OC)C1(c3ccccc3)ON=C(c3ccccc3)N1CS2 (stereo unspecified)
inactive: [1] -14.1% | [2] -12.4% | [3] 8.95% | [4] -32.4% | [5] -7.05% | [6] -11.1%

CCCC(=O)Oc1c(Cl)cc(Cl)cc1-c1ccccc1
inactive: [1] 12.8% | [2] 12.9% | [3] 37.9% | [4] 8.1% | [5] 28.6% | [6] 1.45%

CC(CO)N1CCCCCC1 (stereo unspecified)
inactive: [1] -20.4% | [2] -15.7% | [3] 5.9% | [4] -17.7% | [5] 10.7% | [6] -9%

Nc1ccc(C(=O)CC(=O)c2cccc([N+](=O)[O-])c2)cc1
inactive: [1] 26.4% | [2] 20.4% | [3] 39.4% | [4] 21.5% | [5] 27.4% | [6] 2.1%

C[N+](C)(C)/C=C/c1ccccc1
inactive: [1] 30.8% | [2] -8.2% | [3] 21% | [4] -11.3% | [5] 0.2% | [6] 38.9%

COc1ccc(NC(=O)Nc2cccc(Cl)c2C)c(OC)c1
inactive: [1] -0.9% | [2] 9.3% | [3] 32.8% | [4] -3.15% | [5] 9.85% | [6] 5.6%

COC(=O)C(C)CN1CCCCC1 (stereo unspecified)
inactive: [1] 20.1% | [2] 6.2% | [3] 22.1% | [4] -6.45% | [5] 31.9% | [6] 19.9%

O=C(O)C(Cc1ccccc1)N1C(=O)c2ccccc2C1=O (stereo unspecified)
inactive: [1] 1.7% | [2] -17.5% | [3] -35.6% | [4] -19.6% | [5] -36.5% | [6] 5.55%

COc1c(-c2ccccc2)c(=O)n2c3cc(C)c(C)cc3n(C)c2c1C#N
inactive: [1] -13.4% | [2] -0.4% | [3] 18.5% | [4] -13.9% | [5] -31.1% | [6] -2.85%

Nc1nc(C2CCCCC2)cs1
inactive: [1] 54.2% | [2] 29.8% | [3] 31.1% | [4] 16.1% | [5] 14.9% | [6] 20.4%

Cc1cc(NS(=O)(=O)c2ccc(NC(=O)c3cccc4c(N)c5ccccc5nc34)cc2)no1
inactive: [1] 34.1% | [2] 14.9% | [3] 29.3% | [4] 39.5% | [5] 3.85% | [6] 37%

NC(CSC(c1ccccc1)(c1ccccc1)c1ccccc1)C(=O)OC(c1ccccc1)c1ccccc1 (stereo unspecified)
inactive: [1] 19.3% | [2] -7% | [3] 29.6% | [4] -44.5% | [5] -18.7% | [6] 22.2%

COc1cccc2c1C(=O)c1c(O)c3c(c(O)c1C2=O)CC(O)(C(O)CO)CC3OC1CC(N2CCSCC2)C(O)C(C)O1 (stereo unspecified)
active: [1] 87.7% | [2] 87.5% | [3] 88% | [4] 84% | [5] 85.8% | [6] 90.3%

CN(C)CCCn1cnc2cc(Cl)c(Cl)cc21
inactive: [1] 0.2% | [2] -6.4% | [3] -21% | [4] -0.8% | [5] 9.95% | [6] -0.15%

O=C(/C=C/c1ccccc1)CC(=O)c1ccccc1.O=C(/C=C/c1ccccc1)CC(=O)c1ccccc1.[Cu]
inactive: [1] -17.1% | [2] -10.7% | [3] -15.7% | [4] -35.8% | [5] -2.45% | [6] -15.9%

CC(Cc1ccccc1)NN (stereo unspecified)
inactive: [1] 14.8% | [2] 9.55% | [3] 16.5% | [4] 5.65% | [5] 10.4% | [6] 9.4%

CC1=C(C(=O)NCc2ccccc2)C(c2ccccc2C)C(C(=O)NCc2ccccc2)=C(C)N1
inactive: [1] 52.1% | [2] 26% | [3] 31.6% | [4] -10.9% | [5] 36% | [6] 25.4%

Cc1ccc(C(=O)NC(N)=O)cc1
inactive: [1] 12.4% | [2] -6.25% | [3] -17.8% | [4] -51.4% | [5] -13.1% | [6] -18.6%

C=C(C)[C@@H]1CC[C@@H]2C(=CC[C@]3(C)C([C@H](C)CC/C=C(/C)C(=O)O)CC[C@@]23C)[C@@]1(C)CCC(=O)O (stereo partly specified)
inactive: [1] 15.6% | [2] -4.95% | [3] -0.85% | [4] 14.4% | [5] 4.05% | [6] -63.2%

O=c1[nH]cnc2c1ncn2C1CCC(CO)O1 (stereo unspecified)
inactive: [1] -11% | [2] 14.6% | [3] 11.3% | [4] -0.1% | [5] 1.85% | [6] -8.85%

O=c1[nH]c2cc(Cl)c([N+](=O)[O-])cc2c2ccc(Cl)cc12
inactive: [1] 3.15% | [2] -7.7% | [3] -1.6% | [4] -10.7% | [5] 3.1% | [6] 8.05%

CC(=O)OCC(C)Cc1ccc(C(C)(C)C)cc1 (stereo unspecified)
inactive: [1] 3% | [2] 0.3% | [3] 0.7% | [4] -4% | [5] 9.6% | [6] -2.4%

SC1CCCN(Cc2ccccc2)C1 (stereo unspecified)
inactive: [1] 24.9% | [2] 4.9% | [3] 2.15% | [4] 33.8% | [5] 8.9% | [6] 17.6%

CCOC(=O)CCC(Cl)(Cl)Cl
inactive: [1] 14% | [2] -9.95% | [3] -1.45% | [4] -39% | [5] -7.85% | [6] 9.2%
